Test [1] in a line: NCI Yeast Anticancer Drug Screen. Data for the rad50 strain (AID 155).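 Note: 0% = growth of vehicle-only cultures of the same strain.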 The note with it: S. cerevisiae rad50 strain growth inhibition; at 50.0 µM; stronger effect = higher value. Put shortly:
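Genetically altered yeast (DNA repair pathway); compound treatment; growth inhibition vs vehicle ctrl.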

The nature of test [2]: NCI Yeast Anticancer Drug Screen. Data for the mec2-1 strain (AID 157). The conditions noted are these: S. cerevisiae mec2-1 strain, at 50.0 µM, stronger effect = higher value. The method, boiled down: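 Yeast mec2-1 mutant treated with compound. Readout: growth inhibition vs vehicle controls.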
Test [3] can be described thus: NCI Yeast Anticancer Drug Screen. Data for the sgs1 mgt1 strain (AID 161).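 Note: 0% = growth of cultures given vehicle only.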 The conditions noted are these: S. cerevisiae sgs1 mgt1 strain, at 50.0 µM, stronger effect = higher value. Put shortly: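 Genetically altered yeast, compound exposure, growth inhibition relative to vehicle.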
The nature of test [4]: NCI Yeast Anticancer Drug Screen. Data for the cln2 rad14 strain (AID 165).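 Note: 0% = growth equal to vehicle treated cultures.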 The note with it: S. cerevisiae cln2 rad14 strain, at 50.0 µM, stronger effect = higher value. The method, boiled down:
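cln2 rad14 yeast strain; compound exposure; growth inhibition read vs vehicle controls.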

The nature of test [5]: NCI Yeast Anticancer Drug Screen. Data for the bub3 strain (AID 167). The conditions noted are these: S. cerevisiae bub3 mutant strain, at 50.0 µM, stronger effect = higher value. The method, boiled down: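 Yeast carrying a defined mutation is treated with each compound, and growth is compared with that of vehicle-exposed cells to give inhibition.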
Test [6] in a line: NCI Yeast Anticancer Drug Screen. Data for the mlh1 rad18 strain (AID 175). The note with it: S. cerevisiae mlh1 rad18 strain growth inhibition; at 50.0 µM; stronger effect = higher value. The method, boiled down: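 Yeast w/ defined DNA-repair lesions; compound exposure; growth vs vehicle controls → % inhibition.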

Among the data in PubChem BioAssay (NCI) are growth inhibition values, retold here.

Each structure is given as a SMILES string. “And” between values parts separate entries of the source, which are not always exact repeats. Identical values can stand only once. About 79,000 compounds went through this panel and 15% of them were active in at least one assay; those are over-represented in the sample as a whole. Values without a mark were called inactive. The source made the active and inactive calls. Cut-off read from the data, not from the text of the source: active = growth inhibition above about 70%; inactive = the rest.

Consider `CC1CCC2[S][Sn]3([NH]C2C1)[NH]C1CC(C)CCC1[S]3` (stereo not given), for which the growth inhibition in test [1] was 97% (active); in test [2], 96.5% (active); in test [3], 99.1% (active); in test [4], 95.8% (active); in test [5], 98.2% (active); in test [6], 96.5% (active).

`COc1cc(C(CC(C)=O)c2cc3c(cc2OC(C)=O)OCO3)cc(OC)c1OC` (stereo not given): the growth inhibition in test [1] was 18.8%; in test [2], 4.4%; in test [3] it was -0.9%; in test [4], -9.1%; in test [5] it was 10.8%; in test [6], 21.9%.

With `CN(C)C(=O)Oc1c(-c2ccccc2)c(=O)n2c3ccccc3n3c(=O)n(C)c(=O)c1c23`, the growth inhibition is 21.8% in test [1]; 23.4% in test [2]; -0.9% in test [3]; 17.1% in test [4]; 11.7% in test [5]; 19.8% in test [6].

With `COc1cc2c(cc1O)N=C[C@@H]1CCC(O)N1C2=O` (mixture of isomers), the growth inhibition is 19.6% in test [1]; 16.3% in test [2]; 19.2% in test [3]; 58.8% in test [4]; -2.2% in test [5]; 3.9% in test [6].

For the compound `CC(C)(C)NC(=O)C(Cl)Cl`, the growth inhibition in test [1] is -0.65%; in test [2], -5.7%; in test [3] it was -5.85%; in test [4], -9.6%; in test [5], 5.15%; in test [6], 3.35%.

In the case of `ClCc1ccc2ccccc2n1`, the growth inhibition was 19.1% and 11.7% in test [1]; -8.8% and -0.5% in test [2]; -3.8% and 8.5% in test [3]; 7.55% and 3.35% in test [4]; -17.6% and -7.65% in test [5]; 9.75% and 4.55% in test [6].

Regarding `CC(Cl)CN1COc2ccc3ccc4c(c3c2C1)CN(CC(C)Cl)CO4` (stereo not given), the growth inhibition is 29.1% in test [1]; 14.4% in test [2]; 28.4% in test [3]; -17.9% in test [4]; 6% in test [5]; 34.1% in test [6].

In the case of `C1CC[N-]CC1.C1CC[N-]CC1.[Cl][Pd][Cl]`, the growth inhibition in test [1] was 1.25%; in test [2], 8.8%; in test [3], 13%; in test [4], -23.6%; in test [5] it was 10.8%; in test [6], 15.4%.

`CCC1(CC(C)(C)Cl)C(=O)NC(=O)NC1=O`: the growth inhibition in test [1] was -4.55%; in test [2], -7.7%; in test [3], -21.4%; in test [4], -30.7%; in test [5], 3.45%; in test [6], -20%.

Turning to `O=P(O)(Oc1ccccc1)Oc1ccccc1`, the growth inhibition in test [1] was 33.7%; in test [2] it was 16.4%; in test [3] it was 14.8%; in test [4], 18.2%; in test [5], 0.55%; in test [6], 20.9%.

Regarding `CC(C)CCC1(CC[N+](C)(C)C)C(=O)NC(=O)NC1=O`, the growth inhibition is 5.95% in test [1]; -9.85% in test [2]; 6.15% in test [3]; -29.2% in test [4]; 10.7% in test [5]; -7.05% in test [6].

In the case of `C1=C[N-]c2c3c(ccc2=C1)=CC=C[N-]3.C1=C[N-]c2c3c(ccc2=C1)=CC=C[N-]3.[Cl][Ru][Cl]`, the growth inhibition in test [1] is 70.3% (active); in test [2], 28.3%; in test [3], 49%; in test [4] it was 44.4%; in test [5], 61%; in test [6] it was 33.8%.

With `O=[N+]([O-])c1ncccc1NCCN1CCCC1`, the growth inhibition in test [1] is -2.2%; in test [2], -0.5%; in test [3], -15.8%; in test [4], -29.3%; in test [5] it was 7.05%; in test [6] it was 4.7%.

As for `NCCN.NCCN.O=C([O-])CCl.O=C([O-])CCl.[Co+3].[O-][Cl+3]([O-])([O-])[O-]`, the growth inhibition is -23.8% in test [1]; 3.45% in test [2]; -43.2% in test [3]; 8.4% in test [4]; -18.5% in test [5]; -9% in test [6].

Regarding `O=C(O)CN(CCN(CC(=O)O)CC(=O)O)CC(=O)O.[Co+2]`, the growth inhibition in test [1] is 0.25%; in test [2], -3.85%; in test [3], 13.2%; in test [4], 19.1%; in test [5] it was 16.4%; in test [6] it was 7.45%.

Regarding `O.O.O=Cc1ccccc1O.O=Cc1ccccc1O.[Co]`, the growth inhibition was 98.2% (active) in test [1]; 92.2% (active) in test [2]; 97.8% (active) in test [3]; 79.1% (active) in test [4]; 92.5% (active) in test [5]; 98.3% (active) in test [6].

Regarding `NCCc1cc2c3c(c1)CCCN3CCC2`, the growth inhibition was 96.5% (active) in test [1]; 96.5% (active) in test [2]; 94.5% (active) in test [3]; 88.7% (active) in test [4]; 94.9% (active) in test [5]; 98.2% (active) in test [6].

In the case of `c1cc[n+]2c3c(sc2c1)CCC3`, the growth inhibition in test [1] was 9.75%; in test [2], -8.2%; in test [3], -5.25%; in test [4] it was -4.15%; in test [5], -6.7%; in test [6] it was -26.8%.

On to `Cc1cc(Cl)ccc1OCCCC(=O)O`, for which the growth inhibition in test [1] is 28.4%; in test [2], 16.2%; in test [3], 41.5%; in test [4] it was 21%; in test [5] it was 47.1%; in test [6] it was 15.4%.

With `CC1=C(C)C(=O)C(C)=C(C)C1=O`, the growth inhibition is 25.2% in test [1]; 8.7% in test [2]; -9.6% in test [3]; -10.7% in test [4]; 5.15% in test [5]; 13.2% in test [6].

For `O=C1NC(=S)NC(=O)C1=CC1CC1`, the growth inhibition was 22.6% in test [1]; 13.8% in test [2]; 17.4% in test [3]; 19.6% in test [4]; 9.2% in test [5]; 29.6% in test [6].

With `CCn1/c(=N\N=O)sc2ccccc21`, the growth inhibition in test [1] is -4.1%; in test [2], 6.05%; in test [3], -4.2%; in test [4], -23.9%; in test [5], -35.3%; in test [6], 3.6%.

Take `N#CC(C#N)/C=C/[Se]c1ccccc1`: the growth inhibition is 14.2% in test [1]; 1.65% in test [2]; 2.1% in test [3]; 26.8% in test [4]; 0.35% in test [5]; 3.6% in test [6].

As for `O=C(CC(=O)C(F)(F)F)c1cccs1.O=C(CC(=O)C(F)(F)F)c1cccs1.O=C(CC(=O)C(F)(F)F)c1cccs1.[Eu]`, the growth inhibition in test [1] was 27.7%; in test [2], 37.6%; in test [3], 39.5%; in test [4] it was 9.4%; in test [5], 39%; in test [6], 23.1%.

Regarding `CNC(=O)Oc1ccc2c(C)cc(=O)oc2c1`, the growth inhibition is 21.1% in test [1]; 0.2% in test [2]; 4.55% in test [3]; -27% in test [4]; 17.2% in test [5]; 15.3% in test [6].

Consider `CCCCCCCCCCCCC(=O)O.[Pb]`, for which the growth inhibition in test [1] is 1.45%; in test [2], 10.2%; in test [3] it was -14.4%; in test [4], 24.2%; in test [5] it was -2.05%; in test [6], 3.35%.

On to `CC1C/C(=C\N=[N+]=[N-])C(=O)O1` (stereo not given), for which the growth inhibition in test [1] was -11.4%; in test [2] it was 14.7%; in test [3] it was 6%; in test [4], -4.9%; in test [5], 12.4%; in test [6] it was -0.05%.

With `[CH3][Sn]1([CH3])[O]C(=O)c2ccccc2C(=O)[O]1`, the growth inhibition in test [1] was 6.8%; in test [2], 15.7%; in test [3], 23.6%; in test [4] it was -13.4%; in test [5], -13.4%; in test [6] it was -13.8%.

Take `SCc1c(Cl)c(Cl)c(Cl)c(Cl)c1Cl.[Hg]`: the growth inhibition in test [1] is -7.65%; in test [2] it was -24.9%; in test [3] it was -15.5%; in test [4], -64.8%; in test [5], 3.45%; in test [6], -28.1%.

With `O=P(N1CCOCC1)(N1CC1)N1CC1`, the growth inhibition is 15.4% in test [1]; -7.35% in test [2]; -0.15% in test [3]; 13.7% in test [4]; 9% in test [5]; 34.7% in test [6].

For the compound `CN(CCOC(=O)c1ccc(Br)cc1)[N+](=O)[O-]`, the growth inhibition was 8.9% in test [1]; 3.2% in test [2]; -6.25% in test [3]; 5.8% in test [4]; 38.9% in test [5]; 22.9% in test [6].

As for `Cc1ccc(NC2=NCCS2)cc1Cl`, the growth inhibition in test [1] was 3.05%; in test [2], 7.15%; in test [3], 12.1%; in test [4], 10.8%; in test [5], 10.2%; in test [6], 16.1%.

On to `CC(=S)N=Cc1c(O)[nH]c(=O)[nH]c1=O`, for which the growth inhibition was -6.2% in test [1]; -6.8% in test [2]; -10.2% in test [3]; 21.6% in test [4]; -7.55% in test [5]; 9.55% in test [6].

As for `COc1ccc(CCNC2CC3CCC2(C)C3(C)C)cc1OC` (stereo not given), the growth inhibition in test [1] was 15.6%; in test [2], 12.8%; in test [3], 11.5%; in test [4], -22.3%; in test [5], 8.75%; in test [6] it was 24.9%.

Regarding `C/C=C1/C[N+]2([O-])CC[C@@]34c5ccc(OC)cc5N(C)[C@H]3C2CC1C4C(=O)OC` (stereo not given in full), the growth inhibition is 7.65% in test [1]; -8.05% in test [2]; -3.1% in test [3]; -6% in test [4]; -10.8% in test [5]; 2.25% in test [6].

Regarding `CC1(Cl)CC2C(CC1Sc1nnnn1-c1ccccc1)C2(C)C` (stereo not given), the growth inhibition in test [1] is -7.45%; in test [2], -35.2%; in test [3], -7.2%; in test [4] it was -20.6%; in test [5], -18.4%; in test [6], -7.2%.

For the compound `O=C(NCCNC(=O)Nc1ccccc1S(=O)(=O)F)Nc1ccccc1S(=O)(=O)F`, the growth inhibition is -17% in test [1]; -35.2% in test [2]; -16.1% in test [3]; 6.55% in test [4]; -32.1% in test [5]; -13% in test [6].

As to `C/C(=C\COc1ccc2ccc(=O)oc2c1)C1=CC(=O)C(C)(C)O1`, the growth inhibition in test [1] was -2.65%; in test [2], -17.2%; in test [3] it was 18.9%; in test [4], 9.85%; in test [5] it was -14.8%; in test [6], 12.2%.

As for `CC(C)CCON=C(N)N`, the growth inhibition in test [1] is -23.8%; in test [2] it was -2.25%; in test [3] it was -13.7%; in test [4] it was -40%; in test [5], -5.6%; in test [6] it was 2.55%.

With `S=C(Nc1ccccc1)Nc1ccc(N(CCCl)CCCl)cc1`, the growth inhibition was 17.6% in test [1]; 0% in test [2]; 12.6% in test [3]; -40.8% in test [4]; 10.1% in test [5]; 21.7% in test [6].
